Results filed as inconclusive are left out. Activity calls are given as the source filed them. Unless noted, calls come from the whole dose curve; as a rule, active = well fitted curve in the direction sought with a large enough effect; inconclusive = small, poorly fitted or top-dose-only effect, or another doubt; inactive = no such curve, though single readings can be large; an effect the other way counts as inactive or inconclusive.
Key:
[1] = biological target: Glutathione peroxidase 1 (Homo sapiens) (UniProt P07203); assay: Primary qHTS Assay for Inhibitors of Recombinant Selenoprotein Glutathione Peroxidase 1 (GPX1) (AID 1845191); settings: recombinant GPX1, GR-coupled NADPH fluorescence, 15 min; series mostly up to 48.8 µM; note: nearly all actives have a fitted effect of over 65% in size; note: potency is the fitted concentration of half-maximal effect
Procedure, shortened: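 GR-coupled readout: NADPH consumption tracked by fluorescence, ex 340/em 450 nm, at t=0 and after 15 min at RT. Final mix 10 nM GPX1, 1 mM GSH, 0.5 mM CHP, 0.5 mM NADPH, 100 nM GR, 0.01% BSA, following 30 min enzyme–compound preincubation.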

[2] = HepG2 viability counterscreen (readout 2: ATP content) against the NCATS DSHEA and TCM libraries (AID 1794840); settings: ATP content luminescence; series mostly up to 27.3 µM; note: 0% is about no effect
Procedure, shortened: (§1)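 Same wells read twice: first fluorescence from cleaved GF-AFC substrate (25 uM final, 30 min, 37C) for live-cell protease, then CellTiter-Glo luminescence after 30 min at room temperature for ATP. HepG2 cells were exposed ~24 h to substances.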

[3] = HepG2 viability counterscreen (readout 1: protease activity) against the NCATS DSHEA and TCM libraries (AID 1794841); settings: qHTS concentration series; series mostly up to 27.3 µM;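 note: cells exposed to compounds for about 24 h before the protease read; 0% is about no effect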
Procedure, shortened: as §1

[4] = biological target: Phospholipid hydroperoxide glutathione peroxidase GPX4 (Homo sapiens) (UniProt P36969); assay: Primary qHTS Assay for Inhibitors of Recombinant Selenoprotein Glutathione Peroxidase 4 (GPX4) (AID 1845192); settings: recombinant GPX4, GR-coupled NADPH fluorescence, 15 min; series mostly up to 50 µM; note: potency is the fitted concentration of half-maximal effect; nearly all actives have a fitted effect of over 65% in size
Procedure, shortened: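 Steps: GPX4 plus compound, 30 min RT; add GR/GSH/NADPH master mix; start with cumene hydroperoxide; read 340/450 nm fluorescence at 0 and 15 min. Finals were 200 nM GPX4, 1 mM GSH, 0.5 mM CHP, 0.5 mM NADPH, 100 nM GR.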

[5] = biological target: Cytochrome P450 3A4 (Homo sapiens) (UniProt P08684); assay: qHTS for inhibitors of CYP3A4 against the NCATS DSHEA and TCM libraries (AID 1919971); settings: recombinant CYP3A4 enzyme activity, luminescence qHTS; series mostly up to 34.1 µM; note: potency is the fitted concentration of half-maximal effect
Procedure, shortened: (§2)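 Isoform-specific enzyme and substrate levels; enzyme-free wells as background. Reaction: 1x NADPH regenerating system, 30-45 min, room temperature, shielded from light; luminescent detection reagent added, 30 min.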

[6] = biological target: Cytochrome P450 2C19 (Homo sapiens) (UniProt P33261); assay: qHTS for inhibitors of CYP2C19 against the NCATS DSHEA and TCM libraries (AID 1919974); settings: CYP2C19 enzyme inhibition, luminescence qHTS; series mostly up to 34.1 µM;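 note: luminescence from luciferin released by CYP2C19 oxidation of a pro-luciferin substrate; potency is the fitted concentration of half-maximal effect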
Procedure, shortened: as §2

[7] = KB-3-1 P-gp reporter qHTS against the NCATS DSHEA and TCM libraries (AID 1919975); settings: KB-3-1 parental cells, CellTiter-Glo luminescence viability, 72 h; series mostly up to 26.1 µM; note: 0% is about no effect
Procedure, shortened: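 KB-3-1 parental line, 1536-well qHTS: cells seeded, ~4 h attachment, pintool compound addition, ~72 h at 37C, then CellTiter-Glo, 30 min RT, luminescence. Concentration-response format.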

[8] = qHTS Counterscreen for compound interference against the NCATS DSHEA and TCM libraries (AID 1919978); settings: firefly luciferase detection reagent interference, luminescence;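 note: compounds preincubated with 1 µM D-luciferin or buffer before detection reagent; % of control where 0% means no effect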
Procedure, shortened: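 Compounds, titrated from 19.5 nM to 39.8 uM final, were pinned onto 1 uM D-luciferin or plain 100 mM potassium phosphate. After 15 min at room temperature, luciferin detection reagent was added for 30 min before the luminescence read.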

[9] = Dual reporter qHTS for agonist of Pregnane X Receptor (hPXR) against the NCATS DSHEA and TCM libraries: Fluorescence readout (AID 1920058); settings: PXR dual reporter cells; series mostly up to 40 µM; note: 0% is about no effect
Procedure, shortened: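 In this qHTS counter-read, reporter-bearing HepG2 cells in charcoal-stripped serum received substances for approximately 24 h before viability was assessed fluorometrically with CellTiter-Fluor.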

[10] = biological target: Nuclear receptor subfamily 1 group I member 2 (Homo sapiens) (UniProt O75469); assay: Dual reporter qHTS for agonist of Pregnane X Receptor (hPXR) against the NCATS DSHEA and TCM libraries: Luminescence readout (AID 1920059); settings: hPXR dual reporter cells, luciferase luminescence agonist; series mostly up to 40 µM; note: 0% is about no effect
Procedure, shortened: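 hPXR-Luc HepG2 cells, 2000/well in 5% charcoal-stripped FBS medium, attached 5 h, then exposed 24 h at 37C to compounds. Viability by CellTiter-Fluor, then luciferase luminescence with ONE-Glo.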

[11] = biological target: Nuclear receptor subfamily 1 group I member 2 (Homo sapiens) (UniProt O75469); assay: Dual reporter qHTS for antagonist of Pregnane X Receptor (hPXR) against the NCATS DSHEA and TCM libraries: Luminescence Readout (AID 1920060); settings: hPXR dual reporter cells, luciferase luminescence, antagonist mode; series mostly up to 40 µM;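 note: HepG2 cells carrying hPXR luciferase reporter stimulated with rifampicin at 2 µM; 0% is about no effect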
Procedure, shortened: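 Antagonist mode: rifampicin 2 uM final co-added with compounds to hPXR-LucHepG2 cells for 24 h at 37C. Viability by CellTiter-Fluor, Ex/Em 405/540 nm, 1 h; reporter by ONE-Glo luminescence.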

[12] = biological target: Lysosomal acid glucosylceramidase (Homo sapiens) (UniProt P04062); assay: Glucocerebrosidase-p2 (AID 348; in the data active = potency below about 10 µM; note: potency is the fitted concentration of half-maximal effect); settings: purified GBA, blue fluorogenic substrate, 40 min
Procedure, shortened: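 Normal human glucocerebrosidase (0.2 nM) with blue fluorogenic substrate (80 uM final) in citrate/phosphate pH 5.9 with 10mM sodium taurocholate, 0.01% tween-20; 40 min RT, NaOH/glycine stop; fluorescence Ex 365/Em 440; AC50 from a titration from 0.6 nM upwards.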

[13] = AP1 Signaling Pathway (AID 357; active = well fitted curve in either direction with a large enough effect, not every such curve was filed as active; note: % is set by controls: 0 for no effect and ±100 for the full control effect); settings: ME-180 AP-1-bla reporter, EGF-induced, beta-lactamase ratio, 5 h; at 7.69 µM (top of the series) unless noted
Procedure, shortened: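 AP-1-bla ME-180 cells with beta-lactamase reporter under AP-1 response element, stimulated with EC50 EGF; compounds titrated, 5 hours at 37 degrees Celsius. CCF4 read at 460/530 nm ratio; positive and negative modulators judged by AC50.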

[14] = NFAT Signaling Pathway (AID 444; active = well fitted curve in either direction with a large enough effect, not every such curve was filed as active;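 note: carbachol stimulus at about its EC50 of 1 µM final; % is set by controls: 0 for no effect and ±100 for the full control effect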); settings: Jurkat NFAT-bla M1, carbachol, beta-lactamase ratio, 5 h; at 7.69 µM (top of the series) unless noted
Procedure, shortened: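 Jurkat cells with NFAT-driven β-lactamase reporter and co-expressed M1 receptor, stimulated with carbachol (final 1 uM, ~EC50), compound titration, 5 h at 37 °C. CCF4 loaded 1 h at RT; 460/530 nm ratio gave %activity and AC50.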

[15] = Stat Signaling Pathway (AID 446; active = well fitted curve in either direction with a large enough effect, not every such curve was filed as active;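 note: ME-180 cervical cancer cells given 40 pM IL-6 alongside compound; SIE-controlled beta-lactamase reporter measured as 460/530 nm FRET emission ratio; % is set by controls: 0 for no effect and ±100 for the full control effect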); settings: ME-180 (cervical carcinoma) SIE beta-lactamase reporter, IL-6 stimulated, 5 h; series mostly up to 7.69 µM
Procedure, shortened: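 Compound effects on IL-6-induced STAT reporter activity were measured in ME-180 cells. After overnight culture, cells were co-treated with 40 pM IL-6 for 5 hrs before beta-lactamase substrate loading at room temperature.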

[16] = biological target: Glucocorticoid receptor (Homo sapiens) (UniProt P04150); assay: GR-GFP Redistribution (AID 450;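 active = compounds whose dose series gives a full or clear partial fitted curve of increased nuclear translocation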; note: potency is the fitted concentration of half-maximal effect); settings: U2OS GR-GFP nuclear translocation, laser cytometry, 2 h
[17] = biological target: Mitogen-activated protein kinase 10 (Mus musculus) (UniProt Q61831); assay: JNK3 AlphaScreen Assay (AID 530; active = well fitted curve in either direction with a large enough effect, not every such curve was filed as active;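 note: kinase came from lysate of stimulated human HepG2 cells; signal reports phosphorylation of biotinylated GST-cJun 1-79 at Ser73 with 10 µM ATP; % is set by controls: 0 for no effect and ±100 for the full control effect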); settings: JNK3 lysate, c-Jun phosphorylation; series mostly up to 57.1 µM
Procedure, shortened: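 HepG2 lysate (IL-1b/TNFa pre-activated) + biotin-GST-cJun 1-79 + anti-pSer73 cJun; cpd titration, 15 min RT; ATP 10 uM start; Tris pH 7.6, MgCl2, DTT, vanadate; beads in EDTA buffer; AlphaScreen.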

[18] = biological target: Dual specificity protein kinase CLK4 (Homo sapiens) (UniProt Q9HAZ1); assay: qHTS Assay for Inhibitors of CDC-like Kinase 4 (ADP-FP Assay) (AID 1795); settings: Transcreener ADP fluorescence polarization; series mostly up to 50 µM;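 note: recombinant human CLK4 phosphorylating RS repeat peptide at 1 µM ATP; % is set by controls: 0 for no effect and ±100 for the full control effect; nearly all actives have a fitted effect of over 60% in size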
Procedure, shortened: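 Clk4 6.25 nM; RS peptide 100 uM; ATP 1 uM; 25 mM Tris pH 7.5, 10 mM MgCl2; 1 h reaction. ADP detected via antibody/orange tracer FP displacement; TG003 positive control.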

[19] = biological target: Ubiquitin carboxyl-terminal hydrolase 1 (Homo sapiens) (UniProt O94782); assay: Inhibitors of USP1/UAF1: Pilot qHTS (AID 504865); settings: purified USP1/UAF1, Ub-rhodamine cleavage fluorescence; series mostly up to 54.9 µM;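 note: rhodamine fluorescence freed from ubiquitin-rhodamine substrate followed over time; top concentration of the series differs between compounds; % is set by controls: 0 for no effect and ±100 for the full control effect; nearly all actives have a fitted effect of over 35% in size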
Procedure, shortened: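 In 50mM HEPES pH 7.8 containing 0.5mM EDTA, 1mM TCEP, 0.1 mg/ml BSA and 0.01% Tween-20, 1nM USP1/UAF1 is exposed to compound for 15 min, then Ub-Rho (150nM final) is added and fluorescence is read over time.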

[20] = biological target: Cytochrome P450 1A2 (Homo sapiens) (UniProt P05177); assay: p450-cyp1a2 (AID 410; calls by dose curve; note: potency is the fitted concentration of half-maximal effect); settings: recombinant CYP1A2, luciferin-ME demethylation, luminescence; series mostly up to 57 µM
Procedure, shortened: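 Read-out is luminescence from luciferin produced by CYP1A2 demethylation of Luciferin-ME (100uM, at Km). Detection reagent stopped the 60 min NADPH-dependent reaction; signals were normalized to 57 uM furafylline.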

[21] = biological target: Glucocorticoid receptor (Homo sapiens) (UniProt P04150); assay: GR-EFC Redistribution (AID 451; calls by dose curve; note: potency is the fitted concentration of half-maximal effect); settings: CHO-K1 GR-EFC translocation, beta-gal luminescence, 2 h
Procedure, shortened: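 CHO-K1 cells expressing nuclear EA and GR-ED fragments of b-gal; compounds titrated up to 46 uM final, 2 h at 37 C. GR nuclear translocation read as complemented b-gal luminescence after 1 h RT detection.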

[22] = biological target: 3',5'-cyclic-AMP phosphodiesterase 4B (Homo sapiens) (UniProt Q07343); assay: qHTS Assay for Inhibitors of PDE-IV (AID 607; active = well fitted activation curve with a large enough effect in the main read-out, with a control signal flat, not every such curve was filed as active; note: % of control where 0% means no effect); settings: HEK293 ACTOne CNG channel cells, membrane potential fluorescence; series mostly up to 22.9 µM
Procedure, shortened: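 ACTOne HEK293 cells carry a modified cAMP-gated CNG channel and express endogenous PDE4; plated 1000 cells/well, compounds up to 22.9 uM final. Membrane-potential dye fluorescence (ex 535/em 590) was read; parental cells received 10 uM forskolin + 100 uM RO 20-1724.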

[23] = biological target: Cytochrome P450 3A4 (Homo sapiens) (UniProt P08684); assay: qHTS Assay for Inhibitors and Substrates of Cytochrome P450 3A4 (AID 884); settings: recombinant CYP3A4, Luciferin-PPXE luminescence; series mostly up to 57.1 µM; note: potency is the fitted concentration of half-maximal effect; nearly all actives have a fitted effect of over 50% in size
Procedure, shortened: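 Luminescent readout of luciferin produced by CYP3A4 (20 nM) dealkylation of Luciferin-PPXE, 25 uM (its KM). NADPH-driven reaction ran 60 min at RT after 10 min compound preincubation; data scaled to 57 uM ketoconazole as 100% inhibition.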

[24] = biological target: Cytochrome P450 3A4 (Homo sapiens) (UniProt P08684); assay: qHTS Assay for Activators of Cytochrome P450 3A4 (AID 885); settings: recombinant CYP3A4, Luciferin-PPXE luminescence, 60 min; series mostly up to 57.1 µM; note: nearly all actives have a fitted effect of over 65% in size
Procedure, shortened: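 CYP3A4 activity: Luciferin-PPXE O-dealkylation, 25uM substrate, 200mM KPO4, RT throughout. Read-out is luciferase luminescence; higher values reflect activation.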

[25] = biological target: Cytochrome P450 2D6 (Homo sapiens) (UniProt P10635); assay: qHTS Assay for Inhibitors and Substrates of Cytochrome P450 2D6 (AID 891); settings: recombinant CYP2D6, luciferin-ME EGE luminescence; series mostly up to 57.1 µM; note: potency is the fitted concentration of half-maximal effect; nearly all actives have a fitted effect of over 60% in size
Procedure, shortened: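 Luminescent read-out of luciferin formed by 5 nM human CYP2D6 demethylating 30 uM Luciferin-ME EGE (Km level) over 60 min at room temperature after NADPH regeneration addition. Data normalized to full inhibition by 1.43 uM quinidine.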

Sequence of Cytochrome P450 3A4 (Homo sapiens) (P08684 whole entry, looked up, canonical isoform): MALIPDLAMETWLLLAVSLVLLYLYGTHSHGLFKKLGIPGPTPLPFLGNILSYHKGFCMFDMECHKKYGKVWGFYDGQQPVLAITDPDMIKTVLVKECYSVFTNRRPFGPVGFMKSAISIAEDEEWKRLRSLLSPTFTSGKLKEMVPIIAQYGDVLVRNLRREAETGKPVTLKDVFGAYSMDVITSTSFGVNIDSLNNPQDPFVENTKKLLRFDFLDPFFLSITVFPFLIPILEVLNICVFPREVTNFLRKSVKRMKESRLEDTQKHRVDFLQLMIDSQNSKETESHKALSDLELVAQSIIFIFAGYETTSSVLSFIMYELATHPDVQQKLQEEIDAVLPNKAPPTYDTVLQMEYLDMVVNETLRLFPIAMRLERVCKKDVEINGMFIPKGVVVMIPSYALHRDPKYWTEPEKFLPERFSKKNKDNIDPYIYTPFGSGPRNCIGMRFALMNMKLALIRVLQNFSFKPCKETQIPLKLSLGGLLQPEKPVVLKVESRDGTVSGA
Sequence of Glutathione peroxidase 1 (Homo sapiens) (P07203 whole entry, looked up): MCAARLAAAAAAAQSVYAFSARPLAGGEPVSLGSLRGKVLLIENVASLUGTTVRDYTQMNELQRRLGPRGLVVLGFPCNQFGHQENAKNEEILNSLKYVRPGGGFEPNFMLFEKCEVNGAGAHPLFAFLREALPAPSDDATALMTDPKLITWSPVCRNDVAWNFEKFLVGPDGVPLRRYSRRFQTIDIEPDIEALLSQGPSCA
Sequence of Glucocorticoid receptor (Homo sapiens) (P04150 whole entry, looked up, the tested form may be a part): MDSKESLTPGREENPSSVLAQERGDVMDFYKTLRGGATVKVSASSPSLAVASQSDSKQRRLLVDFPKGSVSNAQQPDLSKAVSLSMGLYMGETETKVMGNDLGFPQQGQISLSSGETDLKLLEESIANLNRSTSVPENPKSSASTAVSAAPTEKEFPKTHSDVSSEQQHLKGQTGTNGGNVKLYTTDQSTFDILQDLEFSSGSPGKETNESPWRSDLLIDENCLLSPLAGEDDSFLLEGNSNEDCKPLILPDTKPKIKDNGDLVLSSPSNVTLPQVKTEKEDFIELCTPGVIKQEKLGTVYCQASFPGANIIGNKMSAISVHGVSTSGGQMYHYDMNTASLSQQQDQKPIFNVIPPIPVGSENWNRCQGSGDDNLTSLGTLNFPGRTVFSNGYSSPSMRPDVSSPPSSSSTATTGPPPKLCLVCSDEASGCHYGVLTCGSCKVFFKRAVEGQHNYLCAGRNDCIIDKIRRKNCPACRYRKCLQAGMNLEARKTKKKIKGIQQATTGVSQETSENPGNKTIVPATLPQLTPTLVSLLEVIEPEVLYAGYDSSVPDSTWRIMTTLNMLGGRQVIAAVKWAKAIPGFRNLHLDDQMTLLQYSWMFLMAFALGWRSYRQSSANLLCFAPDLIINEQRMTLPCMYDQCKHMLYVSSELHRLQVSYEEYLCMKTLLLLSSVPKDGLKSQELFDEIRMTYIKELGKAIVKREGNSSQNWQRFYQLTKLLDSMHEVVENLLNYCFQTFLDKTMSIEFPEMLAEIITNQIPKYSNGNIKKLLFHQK
Sequence of Nuclear receptor subfamily 1 group I member 2 (Homo sapiens) (O75469 whole entry, looked up): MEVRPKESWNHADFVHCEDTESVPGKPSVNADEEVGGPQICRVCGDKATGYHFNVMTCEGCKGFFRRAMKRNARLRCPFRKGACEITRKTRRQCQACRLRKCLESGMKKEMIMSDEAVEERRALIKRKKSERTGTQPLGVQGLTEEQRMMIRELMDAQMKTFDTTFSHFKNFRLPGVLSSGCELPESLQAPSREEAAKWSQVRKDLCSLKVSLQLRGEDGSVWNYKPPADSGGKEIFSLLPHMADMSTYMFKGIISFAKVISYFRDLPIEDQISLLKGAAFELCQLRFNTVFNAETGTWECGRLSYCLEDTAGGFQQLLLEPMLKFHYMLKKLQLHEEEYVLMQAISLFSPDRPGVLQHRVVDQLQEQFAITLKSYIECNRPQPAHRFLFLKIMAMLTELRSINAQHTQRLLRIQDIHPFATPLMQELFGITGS
Sequence of Dual specificity protein kinase CLK4 (Homo sapiens) (Q9HAZ1 whole entry, looked up): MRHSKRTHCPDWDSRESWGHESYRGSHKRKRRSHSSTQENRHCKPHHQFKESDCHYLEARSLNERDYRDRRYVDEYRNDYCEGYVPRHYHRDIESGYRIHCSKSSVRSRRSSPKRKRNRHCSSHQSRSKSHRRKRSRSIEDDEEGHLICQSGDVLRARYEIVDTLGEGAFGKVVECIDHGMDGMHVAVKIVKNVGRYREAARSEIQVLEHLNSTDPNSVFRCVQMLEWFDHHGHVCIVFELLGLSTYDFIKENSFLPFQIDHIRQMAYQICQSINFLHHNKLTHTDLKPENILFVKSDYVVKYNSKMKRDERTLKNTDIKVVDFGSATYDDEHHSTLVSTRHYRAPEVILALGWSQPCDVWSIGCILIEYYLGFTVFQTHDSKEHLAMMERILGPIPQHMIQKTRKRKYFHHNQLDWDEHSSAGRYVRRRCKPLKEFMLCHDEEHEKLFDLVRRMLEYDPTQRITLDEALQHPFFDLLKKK
Sequence of Ubiquitin carboxyl-terminal hydrolase 1 (Homo sapiens) (O94782 whole entry, looked up): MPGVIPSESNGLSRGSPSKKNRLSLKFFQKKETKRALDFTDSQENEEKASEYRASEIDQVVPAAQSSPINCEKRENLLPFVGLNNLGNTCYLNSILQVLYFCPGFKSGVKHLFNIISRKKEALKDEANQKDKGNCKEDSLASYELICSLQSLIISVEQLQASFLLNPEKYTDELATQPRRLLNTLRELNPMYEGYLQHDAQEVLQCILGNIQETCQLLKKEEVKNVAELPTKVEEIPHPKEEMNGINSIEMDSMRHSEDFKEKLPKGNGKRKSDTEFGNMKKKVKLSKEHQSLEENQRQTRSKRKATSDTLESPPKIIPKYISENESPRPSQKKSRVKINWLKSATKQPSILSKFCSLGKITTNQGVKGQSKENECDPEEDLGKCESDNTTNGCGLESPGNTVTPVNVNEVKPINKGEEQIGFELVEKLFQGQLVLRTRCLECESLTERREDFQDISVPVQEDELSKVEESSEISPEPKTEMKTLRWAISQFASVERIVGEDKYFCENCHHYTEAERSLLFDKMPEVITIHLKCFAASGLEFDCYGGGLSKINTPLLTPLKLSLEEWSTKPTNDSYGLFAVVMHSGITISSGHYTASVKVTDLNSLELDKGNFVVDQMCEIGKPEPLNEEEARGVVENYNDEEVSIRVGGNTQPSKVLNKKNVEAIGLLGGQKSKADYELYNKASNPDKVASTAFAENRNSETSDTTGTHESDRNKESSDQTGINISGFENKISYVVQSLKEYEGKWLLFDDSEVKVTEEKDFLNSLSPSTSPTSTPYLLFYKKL
Sequence of Cytochrome P450 1A2 (Homo sapiens) (P05177 whole entry, looked up): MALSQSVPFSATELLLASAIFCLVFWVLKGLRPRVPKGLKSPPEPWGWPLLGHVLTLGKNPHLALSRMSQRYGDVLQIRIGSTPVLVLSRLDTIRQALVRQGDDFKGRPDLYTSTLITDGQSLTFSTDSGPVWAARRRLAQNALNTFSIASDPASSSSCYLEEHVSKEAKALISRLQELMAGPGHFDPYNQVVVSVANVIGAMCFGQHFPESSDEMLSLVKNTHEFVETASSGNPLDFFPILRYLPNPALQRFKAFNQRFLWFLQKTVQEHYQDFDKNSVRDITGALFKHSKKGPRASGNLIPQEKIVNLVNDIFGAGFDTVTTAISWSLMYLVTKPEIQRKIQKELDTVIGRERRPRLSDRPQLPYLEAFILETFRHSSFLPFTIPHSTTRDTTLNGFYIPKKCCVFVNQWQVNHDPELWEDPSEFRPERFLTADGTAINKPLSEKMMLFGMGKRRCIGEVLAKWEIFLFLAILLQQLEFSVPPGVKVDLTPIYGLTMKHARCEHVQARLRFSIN
Sequence of Cytochrome P450 2C19 (Homo sapiens) (P33261 whole entry, looked up): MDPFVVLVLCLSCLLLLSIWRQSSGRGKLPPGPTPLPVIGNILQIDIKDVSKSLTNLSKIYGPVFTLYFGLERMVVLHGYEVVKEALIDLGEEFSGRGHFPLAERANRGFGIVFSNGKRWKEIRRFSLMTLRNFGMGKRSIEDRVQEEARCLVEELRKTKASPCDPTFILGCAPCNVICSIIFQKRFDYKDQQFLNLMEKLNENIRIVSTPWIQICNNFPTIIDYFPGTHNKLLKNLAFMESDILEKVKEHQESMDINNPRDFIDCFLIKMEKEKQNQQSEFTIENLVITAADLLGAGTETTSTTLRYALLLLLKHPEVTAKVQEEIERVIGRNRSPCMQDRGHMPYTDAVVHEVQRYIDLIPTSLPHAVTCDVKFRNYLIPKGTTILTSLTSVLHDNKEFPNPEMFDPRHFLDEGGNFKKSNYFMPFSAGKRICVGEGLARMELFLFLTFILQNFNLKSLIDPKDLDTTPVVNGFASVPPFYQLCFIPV
Sequence of Cytochrome P450 2D6 (Homo sapiens) (P10635 whole entry, looked up): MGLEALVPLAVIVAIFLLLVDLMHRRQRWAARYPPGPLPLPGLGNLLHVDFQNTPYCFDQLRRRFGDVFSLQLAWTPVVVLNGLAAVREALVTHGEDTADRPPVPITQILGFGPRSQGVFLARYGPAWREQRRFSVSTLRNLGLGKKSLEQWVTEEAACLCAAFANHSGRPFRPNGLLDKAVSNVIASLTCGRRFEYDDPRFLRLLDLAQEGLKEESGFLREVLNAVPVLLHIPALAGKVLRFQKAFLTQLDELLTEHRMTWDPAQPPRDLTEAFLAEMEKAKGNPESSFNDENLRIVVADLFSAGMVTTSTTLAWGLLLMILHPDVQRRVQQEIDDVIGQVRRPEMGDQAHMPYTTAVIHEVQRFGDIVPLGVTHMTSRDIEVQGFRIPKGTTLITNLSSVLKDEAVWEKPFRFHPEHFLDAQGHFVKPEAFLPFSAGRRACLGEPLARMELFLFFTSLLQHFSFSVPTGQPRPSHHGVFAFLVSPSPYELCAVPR
Sequence of Phospholipid hydroperoxide glutathione peroxidase GPX4 (Homo sapiens) (P36969 whole entry, looked up): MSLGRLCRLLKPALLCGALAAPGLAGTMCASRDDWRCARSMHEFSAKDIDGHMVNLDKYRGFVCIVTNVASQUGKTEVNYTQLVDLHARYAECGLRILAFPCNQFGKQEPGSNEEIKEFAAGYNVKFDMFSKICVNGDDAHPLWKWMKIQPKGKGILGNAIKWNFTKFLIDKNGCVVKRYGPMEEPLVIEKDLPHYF

Cc1cc(Nc2cccc(C(F)(F)F)c2)nc2ccc(NC(=O)c3ccc(=O)[nH]c3)cc12
inactive: Potency [1]

CCCCC/C=C/C/C=C/CCCCCCCC(=O)O
inactive: outcome [2] | outcome [3] | Potency [1] | outcome [7] | max response [8] 0.865% | outcome [9] | Potency [10] | outcome [11]
active: Potency [4] 4.47 µM | Potency [5] 22.4 µM | Potency [6] 22.4 µM

COc1ccccc1CNc1nc(-c2cccc(NS(C)(=O)=O)c2)nc2ccccc12
inactive: Potency [12] > 11.4 µM | activity change, negative = inhibition [13] -13.2% | activity change, negative = inhibition [14] -21% | outcome [15] | Potency [16] > 46 µM | Potency [17] | Potency [18] | Potency [19]

COc1ccccc1CNc1ncncc1-c1ccccc1Cl
active: Potency [20] 10 µM | Potency [23] 199 nM | Potency [25] 2 µM
inactive: activity change, negative = inhibition [13] -2.69% | activity change, negative = inhibition [14] -21.7% | Potency [16] > 46 µM | Potency [21] > 46 µM | Potency [17] | Potency [22] | outcome [24] | Potency [18] | Potency [19]

CO[C@H]1O[C@@H]2O[C@@]3(C)CC[C@H]4[C@H](C)CC[C@@H]([C@@H]1C)[C@@]24OO3
inactive: Potency [1]

O=C(O)C1=C(CSc2nnnn2CS(=O)(=O)O)CS[C@@H]2[C@@H](NC(=O)[C@H](O)c3ccccc3)C(=O)N12
active: Potency [1] 11.4 µM

C/C=C(/C)C(=O)O[C@@H]1c2cc(OC)c(OC)c(OC)c2-c2c(cc3c(c2OC)OCO3)C[C@H](C)[C@]1(C)O
inactive: Potency [1]

From PubChem BioAssay (NCATS)
